The campaign covered roughly 16,000 compounds. About 4,000 (25%) were called active. About 26% were inconclusive and are not listed. Calls come from the whole dose curve; as a rule, active = well fitted curve in the direction sought with a large enough effect; inconclusive = small, poorly fitted or top-dose-only effect, or effect the other way; inactive = no such curve, though single readings can be large or run the other way. The list is a sample of the results.
Each compound was assayed against Cytochrome P450 2C9 (Homo sapiens) (UniProt P11712) (assay: Cytochrome panel assay with activity outcomes). Conditions: recombinant CYP, pro-luciferin dealkylation, luminescence, p450-cyp2c9; series mostly up to 57.1 µM; activity, negative = inhibition: at the top concentration.
Cytochrome P450 2C9 (Homo sapiens), sequence (P11712 whole entry, looked up): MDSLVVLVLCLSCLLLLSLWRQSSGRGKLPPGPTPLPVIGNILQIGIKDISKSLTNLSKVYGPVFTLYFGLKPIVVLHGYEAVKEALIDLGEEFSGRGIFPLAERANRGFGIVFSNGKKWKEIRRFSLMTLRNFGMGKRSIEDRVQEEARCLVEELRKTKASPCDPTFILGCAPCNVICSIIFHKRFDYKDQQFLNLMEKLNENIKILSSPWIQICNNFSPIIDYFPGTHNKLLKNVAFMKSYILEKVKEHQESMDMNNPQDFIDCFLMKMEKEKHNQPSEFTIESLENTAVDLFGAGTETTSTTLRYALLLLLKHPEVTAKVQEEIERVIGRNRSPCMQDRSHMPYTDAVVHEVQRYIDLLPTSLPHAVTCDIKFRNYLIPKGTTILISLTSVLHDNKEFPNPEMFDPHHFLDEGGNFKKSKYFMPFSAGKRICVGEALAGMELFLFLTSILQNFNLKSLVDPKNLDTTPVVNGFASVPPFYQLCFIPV
% is set by controls: 0 for no effect and ±100 for the full control effect.

| SMILES | activity, negative = inhibition | AC50 |
| --- | --- | --- |
| O[Si@](CCCN1CCCCC1)(c1ccc(F)cc1)C1CCCCC1 | -12.9% (inactive) | – |
| N[C@H](CP(=O)(O)O)C(=O)O | 1.7% (inactive) | – |
| CC1=C2C(=O)[C@@H]3[C@@H](CC=C4C[C@@H](O)CC[C@@]43C)[C@H]2CC[C@@]12O[C@H]1C[C@H](C)CN[C@H]1[C@@H]2C | -3.17% [at 11.4 µM] (inactive) | – |
| COc1ccc(CNC(=O)/C=C\c2ccc3[nH]cc(CCN(C)C)c3c2)cc1 | inactive | – |
| O=C1OC(=O)[C@@H]2[C@@H]1[C@@H]1CC[C@H]2O1 | -6.96% (inactive) | – |
| c1cc(CN2CC3(CCNCC3)C2)ccn1 | -21.2% (inactive) | – |
| N[C@@H]1C=CC=C(C(=O)O)C1 | 8.11% (inactive) | – |
| N[C@@H](CCCCP(=O)(O)O)C(=O)O | 5.13% (inactive) | – |
| Clc1ccc(C(c2ccc(Cl)cc2)n2cc[n+](C[C@@H](OCc3ccc(Cl)cc3Cl)c3ccc(Cl)cc3Cl)c2)cc1 | – | 31.6 µM (active) |
| C[C@H](c1ccccc1)N1CCN([C@@H](C)c2ccccc2)CC1 | 5.45% [at 11.4 µM] (inactive) | – |
| Cc1cc(OCc2ccc([N+](=O)[O-])cc2)c2c3c(c(=O)oc2c1)CCCC3 | – | 0.141 µM (active) |
| CCCC[N+]1(C)[C@@H]2CC(OC(=O)[C@@H](CO)c3ccccc3)C[C@H]1[C@H]1O[C@H]12 (some centres not stated) | 25.2% (inactive) | – |
| C=C(C)[C@H]1CN[C@H](C(=O)O)[C@@H]1CC(=O)O | 13.2% (inactive) | – |
| CN(CCc1ccc(Cl)c(Cl)c1)[C@H]1CCCC[C@H]1N1CCCC1 | -18.7% (inactive) | – |
| O=C(O)Cc1cccnc1C(=O)O | -11.6% (inactive) | – |
| C[N+](C)(C)CC#CCN1CCCC1=O | inactive | – |
| COCCCNC(=S)NC1CC2CCCC(C1)N2Cc1cccs1 (configuration not stated) | 25% (inactive) | – |
| O=C1CS[C@@H](c2ccccc2Cl)c2cc(Cl)ccc2N1 | – | 15.8 µM (active) |
| Cc1cc(C)nc(NC2=NCCS2)n1 | -12.5% (inactive) | – |

| SMILES | activity, negative = inhibition | AC50 |
| --- | --- | --- |
| C[C@H]1CC[C@@]2(NC1)O[C@@H]1C[C@@H]3[C@@H]4CC=C5C[C@@H](O)CC[C@]5(C)[C@@H]4CC[C@]3(C)[C@H]1[C@@H]2C | -1.5% [at 11.4 µM] (inactive) | – |
| O=C(Cc1ccc(Cl)c(Cl)c1)N1CCCC[C@H]1CN1CCCC1 | -9.68% (inactive) | – |
| CCCN(CCC)[C@H]1CCc2c(F)ccc(O)c2C1 | inactive | – |
| CCCCC/C=C\C/C=C\C/C=C\C/C=C\CCCC(=O)Nc1ccc(O)cc1 | – | 5.01 µM (active) |
| CN1Cc2c(ccc3c2OCO3)[C@@H]2[C@@H](O)Cc3cc4c(cc3[C@@H]21)OCO4 | 5.43% [at 25.6 µM] (inactive) | – |
| C[C@@H]1O[C@@H](O[C@H]2C[C@@H](O)[C@]3(CO)[C@@H]4[C@@H](O)C[C@]5(C)[C@H]([C@@H]6COC(=O)C6)CC[C@@]5(O)[C@H]4CC[C@@]3(O)C2)[C@H](O)[C@H](O)[C@@H]1O | 6.73% (inactive) | – |
| CN1C(=O)C(C2c3ccccc3C(=O)N2Cc2ccc([N+](=O)[O-])cc2)C(=O)N(C)C1=O (configuration not stated) | – | 25.1 µM (active) |
| COC1=C(C)C(=O)c2c(c(COC(N)=O)c3n2C[C@@H]2[C@@H]3N2C)C1=O (some centres not stated) | -23.6% [at 11.4 µM] (inactive) | – |
| NC(=O)CN1C[C@@H](O)CC1=O | 17.9% (inactive) | – |
| COCOc1ccc(Br)cc1C(=O)/C=C\c1ccc2c(c1)OCO2 | – | 2 µM (active) |
| CC(C)c1ccc2c(c1)c(SC(C)(C)C)c(CC(C)(C)C(=O)O)n2Cc1ccc(Cl)cc1 | – | 6.31 µM (active) |
| C[C@]1(O)CC[C@H]2[C@@H]3[C@@H](O)CC4=CC(=O)CC[C@@]4(C)[C@H]3CC[C@]21C | 14% [at 11.4 µM] (inactive) | – |
| COc1ccc2c(c1)CCC1[C@@H]2CCC2(C)[C@@H](NCCCCCCN3C(=O)C=CC3=O)CC[C@@H]12 (some centres not stated) | 5.58% (inactive) | – |
| NCCP(=O)(O)O | 4.14% [at 11.4 µM] (inactive) | – |
| COC(=O)[C@H]1C(=O)c2ccccc2O[C@@](C(=O)OC)(c2ccccc2)[C@@H]1c1ccccc1 | -6.83% [at 11.4 µM] (inactive) | – |
| CC(C)(C)c1o[nH]c(=O)c1C[C@H](N)C(=O)O | 11.8% (inactive) | – |
| O=c1c2ccccc2nc(N2CCCC2)n1-c1ccc(Cl)cc1 | – | 14.1 µM (active) |
| CC(C)CNCCc1ccccn1 | -0.994% [at 11.4 µM] (inactive) | – |
| C[C@]12N[C@H](Cc3ccccc31)c1ccccc12 | inactive | – |

| SMILES | activity, negative = inhibition | AC50 |
| --- | --- | --- |
| O=P(O)(O)C(Cl)(Cl)P(=O)(O)O | -14.4% (inactive) | – |
| O=C(Oc1ccc(S(=O)(=O)F)cc1F)c1ccccc1Cl | -12.2% [at 11.4 µM] (inactive) | – |
| CN(C)C(=O)Oc1cc(OC(=O)N(C)C)cc([C@@H](O)CNC(C)(C)C)c1 | -9.69% [at 25.6 µM] (inactive) | – |
| CCC(=O)O[C@@](Cc1ccccc1)(c1ccccc1)[C@@H](C)CN(C)C | -4.85% [at 25.6 µM] (inactive) | – |
| C[C@H](CCC(=O)O)[C@H]1CC[C@]2(C)[C@@H]3C(=O)C[C@H]4C(C)(C)[C@@H](O)CC[C@]4(C)[C@H]3C(=O)C[C@@]12C | -0.996% [at 11.4 µM] (inactive) | – |
| O=S(=O)(O)/C(=C\c1ccccc1)c1ccccc1 (tested in a mixture with another compound) | -14.8% [at 11.4 µM] (inactive) | – |
| COc1cc([C@H]2c3cc4c(cc3[C@@H](O)[C@@H]3COC(=O)[C@H]23)OCO4)cc(OC)c1OC | – | 1.26 µM (active) |
| COc1ccc2c3c1O[C@@H]1C(=O)CC[C@@]4(O)[C@@H](C2)N(CC2CC2)CC[C@]314 | -7.27% (inactive) | – |
| N[C@@H](CSC1c2ccccc2-c2ccccc21)C(=O)O | -21.1% [at 11.4 µM] (inactive) | – |
| Nc1nc(N)c(Cn2ccnc2)c(=O)[nH]1 | -12.8% [at 11.4 µM] (inactive) | – |
| C[N+]1(C)CCN(c2ccccc2)CC1 | 15.2% (inactive) | – |
| CC(C)COc1ccc(C2(C#N)CC[N+](C)(C)CC2)cc1 | inactive | – |
| NNC(=O)c1ccc(O)cc1 | 10.6% (inactive) | – |
| C[C@]12CC[C@@H]3[C@H](CCC4=CC(=O)CC[C@]43C)[C@]1(O)CC[C@@]2(O)C(=O)CO | -5.6% [at 11.4 µM] (inactive) | – |
| c1cc2cc(c1)C[n+]1ccc(c3ccccc31)NCc1ccc(cc1)CNc1cc[n+](c3ccccc13)C2 | – | 2.51 µM (active) |
| CC[C@]1([C@H]2O[C@@H]([C@@H]3O[C@](O)(CO)[C@@H](C)C[C@H]3C)C[C@H]2C)CC[C@@H]([C@]2(C)CC[C@@]3(C[C@@H](O)[C@@H](C)[C@@H]([C@H](C)[C@H](OC)[C@H](C)C(=O)O)O3)O2)O1 | 2.5% [at 25.6 µM] (inactive) | – |
| c1cc(CN2CCCC3(CCNCC3)C2)ccn1 | -28.9% (inactive) | – |
| CCOC(=O)c1[nH]c(C)c(C(=O)N2CCC3(CC2)OCCO3)c1C | – | 20 µM (active) |
| c1ccc(CCN2CCCCCC2)nc1 | -1.38% [at 11.4 µM] (inactive) | – |

Reference: PubChem BioAssay AID1851 (National Center for Advancing Translational Sciences (NCATS), 2009)
